From PubChem
PLAP activator – activates human placental alkaline phosphatase; purified PLAP enzyme, luminescent substrate read-out; stronger effect = higher value; P05187; activation fold at 20 µM; 96,000 compounds, 1.2% hits; in the data active = activation fold above about 2
Cav32 inh – blocks human Cav3.2 T-type calcium channel. O95180. Cav3.2-expressing cells, Fluo-4 calcium fluorescence FDSS; stronger effect = lower value. B-score at 10 µM. 100,000 compounds, 4% hits. AID 449739;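 active = single-dose well whose peak fluorescence ratio is a statistical outlier from its plate by either plate-standardised score or position-corrected B-score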
M1 antagonist – M1 muscarinic receptor (rat) antagonism; AID 628; P08482; 64,000 compounds, 3.4% hits; CHO-M1 cells, Fluo-4 calcium, ACh EC80 antagonist mode; stronger effect = lower value; B-score at 10 µM;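 active = calcium fluorescence response, raw or row-and-column corrected B-score, differing from the plate sample mean either way at a set confidence level, mostly lower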
M1 ag – activates the M1 muscarinic receptor | B-score at 10 µM | CHO-M1 cells, Fluo-4 calcium fluorescence, agonist mode; stronger effect = higher value | 64,000 compounds, 3% hits;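 active = fluorescence rise, raw or as B-score row- and column-corrected plate score, outside the 99.7% band of its plate's samples, either direction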
M1 agonist conf – rat M1 muscarinic agonism, confirmation. shares compounds with M1 ag. CHO-M1 cells, Fluo-4 calcium fluorescence, agonist mode; actives lie on both sides. fluorescence change (max-min) at 10 µM. 1,700 compounds, 19% hits. AID 1488;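 active = fluorescence change differs from the solvent-only DMSO control mean at a set confidence level in both duplicate runs; inconclusive = differs from solvent-only control mean in just one of two runs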;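 note: an EC20 dose of acetylcholine follows compound addition during the same imaging run; raw fluorescence intensity difference in instrument units with no normalization to controls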
M4 ag counter – activates rat M4 receptor in counter-screen for M1 agonists; shares compounds with M1 ag; CHO M4/Gqi5 cells, Fluo-4 calcium fluorescence, agonist mode; actives lie on both sides; 1,700 compounds, 9% hits; AID 1741; fluorescence change (max-min) at 10 µM;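 active = fluorescence change differing from the plate's solvent-only control wells at 99.7% confidence in both duplicates, whether higher or lower; inconclusive = differs from solvent controls in only one of two duplicates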
An asterisk follows results filed as active; u = inconclusive; x = not tested or not shown. Most compounds without a hit are left out; they make up all but 7.6% or so of the library.

SMILES	PLAP activator	Cav32 inh	M1 antagonist	M1 ag	M1 agonist conf	M4 ag counter
CC(=O)c1cccc(NC(=O)Nc2ccc3c(c2)N(C)C(=O)CS3)c1	0.9	-1.4	-0.995	3.18*	-8.02	u
Cc1cc2c(c(=O)o1)C1(C(=O)N(CC(=O)O)c3ccccc31)C(C#N)=C(N)O2 (stereo not drawn)	1	-1.36	-0.114	18.3*	59.9*	53.7
C=CCn1c2ccccc2c2nnc(SCCCn3c(=O)[nH]c4ccccc43)nc21	1.7	-2.95	-6.62*	5.32*	-3.69	-18.2
Cc1cc(Cl)ccc1OCc1nc(-c2ccc(O)cc2)n[nH]1	1.5	-0.581	0.785	4.36*	4.14	-12.8
C=CCc1cc(OC)ccc1OCC(O)CN1CCN(c2ccc(OC)cc2)CC1 (stereo not drawn)	1.6	-1.42	-0.625	-1.19	x	x
CC(C)Oc1ccc(C(=O)N/N=C/c2ccc(-c3ccc(S(=O)(=O)Nc4ncccn4)cc3)o2)cc1	1.9	0.81	x	x	x	x
CC1(C(=O)NCc2cccnc2)CCC(=O)N1Cc1cccs1 (stereo not drawn)	1	x	0.93	1.73	x	x
CCOC(=O)C1=C(C)NC(C)=C(C(=O)OCC)C1c1ccc(OC)cc1	1.3	x	-0.0184	1.86*	1.27	-22.5
CCOC(=O)N1CCN(C(=O)c2ccc3c(=O)n(Cc4ccccc4)c(=S)[nH]c3c2)CC1	1.3	-2.76	-0.782	4.59*	u	u
O=C(Nc1ccc(CCC(=O)N2CCCC2)cc1)c1ncn[nH]1	1	0.303	-0.00622	1.83*	6.08	-9.66
COC(=O)c1ccc(C(=O)Nc2cc(Cl)ccc2Cl)cc1NC(=O)c1ccc(N(C)C)cc1	1	1.05	x	x	x	x
COC(=O)c1ccc(/C(O)=C(\C#N)c2nc3ccccc3s2)cc1	1.2	-2.83	-2.39*	2.66*	28.1	-1.31
COc1ccc(NC(=S)NCc2ccco2)c(OC)c1	0.8	-0.148	x	x	x	x
c1csc(CCNc2ncnc3sc4c(c23)CCC4)c1	1.5	x	-1.34*	3.92*	3.06	-21.1
O=C(Nc1ccccc1)c1ccccc1OCC(O)CN1C(=O)c2ccccc2S1(=O)=O (stereo not drawn)	0.9	-0.533	-1.88	6.11*	-19.5	u
C=CCSc1nnc(-c2ccncc2)n1-c1ccc(OCC)cc1	1	-0.00708	0.624	1.73*	-12.4	-25.1
COc1cccc(OCCn2cc(C(=O)c3ccco3)c3ccccc32)c1	1.2	-1.76	-0.0581	5.01*	-19.2	-38.5
COc1ccc(CCNC(=O)c2ccccc2NC(=O)c2ccco2)cc1OC	1	0.213	-0.137	3.97*	u	-77.5*
O=C(c1ccc(Cn2c(=O)[nH]c3ccccc3c2=O)cc1)N1CCN(c2ccccn2)CC1	1.4	-1.48	-0.997	3.78*	-7.73	-19.9
CCOC(=O)C1=C(C)N(CCCCCC(=O)O)C(=O)NC1c1ccccc1OC(=O)c1cccs1 (stereo not drawn)	x	0.992	x	x	x	x
O=C(CN1C(=O)C2CC=C(Cl)CC2C1=O)NCc1ccccc1 (stereo not drawn)	1.1	x	0.0168	1.94	x	x
O=S(=O)(NCCSCc1c(Cl)cccc1Cl)c1ccc2c(c1)OCCO2	1	-3.56	x	x	x	x
CCc1ccc(NC(=O)N(C2CCCCC2)C(C)c2cccnc2)cc1 (stereo not drawn)	0.8	-0.172	x	x	x	x
Cc1ccnc(NC(=O)CCC(=O)N(CC(=O)NCC2CCCO2)Cc2ccc(F)cc2)c1 (stereo not drawn)	1.2	-0.476	-0.858	-1.19	x	x
CC(=O)Nc1c2c3c(cccc3n(C)c1=O)C(=O)c1ccccc1-2	1	0.647	-0.365	9.43*	67.9*	u
SMILES	PLAP activator	Cav32 inh	M1 antagonist	M1 ag	M1 agonist conf	M4 ag counter
c1ccc(-c2nc(NCCCN3CCOCC3)c3ccccc3n2)cc1	1.1	1.34	-0.155	2.59*	-8.41	-11.3
CC(C)N(C(=O)CN(C#N)c1nc(N(C)C)nc(N(C)C)n1)c1ccccc1	1.7	1.11	-0.701	-3.23*	-10.6	-14.4
O=C1CC(c2ccccc2)CC(O)=C1C=NCCN1CCNCC1 (stereo not drawn)	0.9	-0.413	-0.389	0.212	x	x
CN(C)c1ccc(C2C=C(c3ccc(Cl)cc3OC(F)F)Nc3ncnn32)cc1 (stereo not drawn)	1.2	-5.93*	0.0117	17.8*	84.5*	59.6
C=CCOc1cccc(C2C(C(=O)c3ccc(C)o3)=C(O)C(=O)N2c2nccs2)c1 (stereo not drawn)	1	-5.1*	0.334	58.4*	834*	83.6*
COc1ccc(N2C(=O)CC(Sc3nc(C)c4c(n3)CCCC4)C2=O)cc1 (stereo not drawn)	1.2	0.779	0.237	2.2*	-5.96	-12.7
CCN1CCN(Cc2ccc(NC(=O)Nc3ccccc3)cc2)CC1	1	1.75	-0.663	6.51*	-15.3	-45.6
O=C(NCc1cccnc1)c1ccc(COc2cccc3ccccc23)o1	1.1	-2.88	x	x	x	x
COc1cc(C2Nc3ccccc3C(=O)N2c2ccc3c(c2)OCCO3)ccc1OCC(C)C (stereo not drawn)	1	-1.07	x	x	x	x
COc1cc(CN(C)Cc2ccccc2)cc(OC)c1O	1.5	0.545	x	x	x	x
O=C(Nc1ccccc1C(=O)NC(Cc1c[nH]c2ccccc12)C(=O)O)c1ccco1 (stereo not drawn)	1.5	x	0.0127	-2.59*	-28.1*	-67.1
COc1ccc(C2(C)NC(=O)N(CC(=O)NCCC3=CCCCC3)C2=O)cc1OC (stereo not drawn)	0.8	0.0222	x	x	x	x
Cn1cnc([N+](=O)[O-])c1Sc1ncccc1N	1.1	0.0327	x	x	x	x
COc1ccc(OC)c(C(c2nnnn2C2CCCC2)N2CCN(c3ccccc3)CC2)c1 (stereo not drawn)	1.6	x	-0.0861	-1.66*	-15.7	-51.4
Cc1cccc(-n2c(C)nc3c(cnn3-c3ccc(F)cc3)c2=O)c1	1.1	-0.215	-0.745	9.38*	-4.18	u
CCOC(=O)COc1ccc(-c2nnc(-c3ccccc3)o2)cc1	1.1	-1.36	-1.32	0.635	x	x
c1cnc2ccc(C(c3nnnn3C3CCCCC3)N3CCN(C4CCCCC4)CC3)cc2c1 (stereo not drawn)	x	1.65	x	x	x	x
COC(=O)c1ccccc1NC(=O)CS(=O)(=O)Cc1nc(-c2ccc(C)cc2)oc1C	1.1	-4.35	-1.06	-1.03	x	x
Cc1cc(NC(=O)CCN2C(=O)C3C4C=CC(C4)C3C2=O)c2ccccc2n1 (stereo not drawn)	1.2	-0.585	-0.276	3.33*	-7.23	-21.8
CCCCNC(=O)N(O)C1N(CCCC)C(=O)N(CC(=O)OC)C1(C)C (stereo not drawn)	x	0.43	x	x	x	x
CC(C)NC(=O)CSc1nncn1-c1ccccc1	1	0.629	-0.000864	-0.571	x	x
COc1ccc(-c2nc3ccc(N4CCCC4)cc3c(=O)[nH]2)cc1OC	1	x	x	x	x	x
OC[C@@H](O)[C@@H](O[C@H]1O[C@H](CO)[C@@H](O)[C@H](O)[C@H]1O)[C@H](O)[C@@H](O)CO	x	0.32	x	x	x	x
COc1ccc(N2CC(C(=O)NCCCN3CCOCC3)CC2=O)cc1 (stereo not drawn)	1.1	-0.0234	0.556	-0.0966	x	x
COCCNC(=O)C(C#N)c1nc2ccccc2nc1N1CCCCCC1 (stereo not drawn)	1.2	x	-0.154	0.178	x	x
C1=C(CCNc2ncnc3nc[nH]c23)CCCC1	1.8	x	-0.603	2.72*	u	-24.6
O=C(Cn1nnc(-c2ccccc2)n1)OCc1csc(-c2ccccc2)n1	0.8	-0.372	-0.206	13.6*	-26.8	-27.6
